The nature of assay [1]: growth inhibition of DIPG glioma cells, dose response, cell-based, SU-DIPG-XIII, MIPE4.0, CellTiter-Glo, qHTS (AID 1347061; cut-off not given, nearly all actives have AC50 up to about 37 µM;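 further: cells exposed to compound for 48 hours before readout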). The following applies: SU-DIPG-XIII viability, CellTiter-Glo ATP luminescence.
The nature of assay [2]: growth inhibition of DIPG glioma cells, dose response, cell-based, SU-DIPG-IV, MIPE4.0, CellTiter-Glo, qHTS (AID 1347063; cut-off not given, nearly all actives have AC50 up to about 30 µM;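 further: compound exposure lasted 48 hours before the viability readout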). The following applies: SU-DIPG-IV viability, CellTiter-Glo ATP luminescence. (In ATP-based viability assays light output follows the ATP content of the culture.)
The nature of assay [3]: viability loss in pontine glioma line – cell-based, SU-DIPG-XXV, MIPE5.0, CellTiter-Glo, qHTS, dose response (AID 1347065; cut-off not given, nearly all actives have AC50 up to about 26 µM;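 further: cells exposed to compound for 48 hours before ATP readout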). The following applies: CellTiter-Glo ATP luminescence.
Assay [4] in a line: SU-DIPG-VI glioma cell viability, MIPE4.0 library, CellTiter-Glo luminescence, qHTS (AID 1347066; cut-off not given, nearly all actives have AC50 up to about 30 µM;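 further: cells exposed to compound for 48 hours before readout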). The settings on record: CellTiter-Glo ATP luminescence.
The nature of assay [5]: JHH-DIPG-1 glioma cell viability, MIPE5.0 library, CellTiter-Glo luminescence, qHTS (AID 1347067; cut-off not given, nearly all actives have AC50 up to about 26 µM;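 further: cells exposed to compound for 48 hours before readout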). The following applies: JHH-DIPG-1 glioma viability, CellTiter-Glo ATP luminescence.
The nature of assay [6]: growth inhibition of DIPG glioma cells, dose response, cell-based, SU-DIPG-XIII, MIPE5.0, CellTiter-Glo, qHTS (AID 1347064; cut-off not given, nearly all actives have AC50 up to about 23 µM). The settings on record: SU-DIPG-XIII viability, CellTiter-Glo ATP luminescence.
The nature of assay [7]: SU-DIPG-XXV glioma cell viability, MIPE5.0 library, qHTS (AID 1347068; cut-off not given, nearly all actives have IC50 up to about 30 µM;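 on IC50: cells exposed to compound for 48 hours before viability readout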). A general note: qHTS replaces the single test concentration by a dilution series.
The nature of assay [8]: sensitizers of A549 cells to miR-34 induction, primary screen, imaging, A549 dox-inducible miR-34, nuclei and caspase counts (AID 1347080;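 active means compounds whose cell count with miR-34 switched on is under 0.7 times the count with it off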). The following applies: A549 miR-34 inducible, Hoechst nuclei count, 48 h.
Assay [9] is described as follows: modifiers of HSF1 nuclear foci, imaging, Selleck Cancer Library (AID 1347162; in the data active means plate-normalised HSF1 focus index below about 0.46). The settings on record: human cells, at 10 µM; SSMD: measured here: HSF1 foci SSMD mean; cell count: measured here: cell number; plate-normalised HSF1 focus index: stronger effect = lower value.
Assay [10] can be described thus: survival rescue of mitochondrial mutant cells in low glucose, primary screen, MELAS cybrids, Rieske KO mouse fibroblasts, CellTiter-Glo (AID 1508586;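 active means mean z-score across replicates of 1.96 or higher in either the MELAS or the Rieske mutant cell line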;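 further: z relative to plate mean and SD of compound and empty wells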).
The nature of assay [11]: ovarian cancer cell viability with rucaparib, profiling panel, oncology-focused library, rucaparib conditional (AID 1508598). The settings on record: patient-derived ovarian cancer cells, CellTiter-Glo viability, 144 h, stronger effect = lower value.
The mark [12] stands for this setting: stronger effect = lower value, cell number ratio, induced over uninduced.
Where [13] appears, read: measured here: relative caspase fold change +Dox/-Dox.
Setting [14] is: measured here: total cells with miR-34 induction, stronger effect = lower value.
[15] abbreviates: measured here: total cells without miR-34 induction.
Where [16] appears, read: MELAS cybrid survival, CellTiter-Glo 48 h, stronger effect = higher value.
The mark [17] stands for this setting: Rieske KO mouse fibroblast survival, CellTiter-Glo 72 h.

Results filed as inconclusive are left out. The source made the active and inactive calls.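 How the source made its calls, unless noted: active means normalized viability below 100% at a tested concentration; inactive means the rest.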

As usually defined, the AC50 is the concentration giving half of the maximal activity seen. As usually defined, the viability is a read-out of living cells in per cent, often relative to untreated cells. In general, IC50 refers to the concentration that gives 50% inhibition.

With `C[C@@H](NCc1cc2ccccc2[nH]1)c1cccc2ccccc12`, the compound was classed as inactive in [1], in assay [2] and in assay [4]. Further, the results for the AC50 in assay [3] and in assay [5] were 26.3 µM (active) and 14.8 µM (active), respectively.

Turning to `CC(=O)C1=C(O)C=C2Oc3c(C(C)=O)c(O)c(C)c(O)c3C2(C)C1=O` (centres undefined), the compound was called inactive in assay [1] and in [4].

Turning to `COc1ccc(COc2cc3oc(=O)c4cc(C(C)O)ccc4c3cc2OC)cc1` (centres undefined), the result in assay [1], in assay [6], in [3] and in assay [7] was inactive. Further, the figures for the fold change in assay [8] (setting [12]) and in assay [8] (setting [13]) were 0.923 (inactive) and 1.45, respectively. The figures for the cell count in [8] (setting [14]), in assay [8] (setting [15]) and in [9] were 7360, 7980 and 7240, respectively. In assay [9], this compound gave an SSMD of -0.619. For the same compound, the plate-normalised HSF1 focus index in [9] is 0.961 (inactive). Besides, the z-score in assay [10] (setting [16]) is -0.463 (inactive); in assay [10] (setting [17]), 0.921. Also, the viability in assay [11] (at 0.000305 µM, OCI-C5x cells, with rucaparib 10 µM, 100% = cells with rucaparib alone) is 108% (inactive); in assay [11] (at 0.000305 µM, OCI-C5x cells, without rucaparib) it was 122% (inactive); in assay [11] (at 0.000305 µM, OCI-P5x cells, with rucaparib 20 µM, 100% = cells with rucaparib alone), 103% (inactive); in assay [11] (at 0.000305 µM, OCI-P5x cells, without rucaparib) it was 97.5% (active); in assay [11] (at 0.00122 µM, OCI-C5x cells, with rucaparib 10 µM, 100% = cells with rucaparib alone), 119% (inactive); in assay [11] (at 0.00122 µM, OCI-C5x cells, without rucaparib), 114% (inactive). Further, the viability in [11] (at 0.00122 µM, OCI-P5x cells, with rucaparib 20 µM, 100% = cells with rucaparib alone) is 108% (inactive); in assay [11] (at 0.00122 µM, OCI-P5x cells, without rucaparib), 98% (active); in [11] (at 0.00488 µM, OCI-C5x cells, with rucaparib 10 µM, 100% = cells with rucaparib alone) it was 121% (inactive); in [11] (at 0.00488 µM, OCI-C5x cells, without rucaparib) it was 104% (inactive); in assay [11] (at 0.00488 µM, OCI-P5x cells, with rucaparib 20 µM, 100% = cells with rucaparib alone), 98.6% (active); in [11] (at 0.00488 µM, OCI-P5x cells, without rucaparib), 101% (inactive). Also, the viability was 118% (inactive) in assay [11] (at 0.0195 µM, OCI-C5x cells, with rucaparib 10 µM, 100% = cells with rucaparib alone); 118% (inactive) in assay [11] (at 0.0195 µM, OCI-C5x cells, without rucaparib); 99.9% (active) in assay [11] (at 0.0195 µM, OCI-P5x cells, with rucaparib 20 µM, 100% = cells with rucaparib alone); 98.3% (active) in [11] (at 0.0195 µM, OCI-P5x cells, without rucaparib); 122% (inactive) in assay [11] (at 0.0781 µM, OCI-C5x cells, with rucaparib 10 µM, 100% = cells with rucaparib alone); 114% (inactive) in [11] (at 0.0781 µM, OCI-C5x cells, without rucaparib). In addition, the viability in assay [11] (at 0.0781 µM, OCI-P5x cells, with rucaparib 20 µM, 100% = cells with rucaparib alone) was 103% (inactive); in assay [11] (at 0.0781 µM, OCI-P5x cells, without rucaparib), 96% (active); in [11] (at 0.313 µM, OCI-C5x cells, with rucaparib 10 µM, 100% = cells with rucaparib alone), 113% (inactive); in assay [11] (at 0.313 µM, OCI-C5x cells, without rucaparib), 100% (inactive); in assay [11] (at 0.313 µM, OCI-P5x cells, with rucaparib 20 µM, 100% = cells with rucaparib alone), 102% (inactive); in [11] (at 0.313 µM, OCI-P5x cells, without rucaparib), 92.5% (active). Also, the viability was 126% (inactive) in assay [11] (at 1.25 µM, OCI-C5x cells, with rucaparib 10 µM, 100% = cells with rucaparib alone); 107% (inactive) in [11] (at 1.25 µM, OCI-C5x cells, without rucaparib); 103% (inactive) in assay [11] (at 1.25 µM, OCI-P5x cells, with rucaparib 20 µM, 100% = cells with rucaparib alone); 94.4% (active) in [11] (at 1.25 µM, OCI-P5x cells, without rucaparib); 132% (inactive) in assay [11] (at 5 µM, OCI-C5x cells, with rucaparib 10 µM, 100% = cells with rucaparib alone); 130% (inactive) in [11] (at 5 µM, OCI-C5x cells, without rucaparib). Also, the viability in assay [11] (at 5 µM, OCI-P5x cells, with rucaparib 20 µM, 100% = cells with rucaparib alone) is 92.1% (active); in assay [11] (at 5 µM, OCI-P5x cells, without rucaparib), 90.6% (active).

Regarding `CCCCOc1c(C(=O)c2c(F)cc(C)cc2F)cnc2n[nH]cc12`, the call in [1] was inactive. In addition, the results for the concentration at half-maximal activity (AC50) in assay [2] and in [3] were 4.18 µM (active) and 1.66 µM (active), respectively. Also, the IC50 in [7] was 3.72 µM (active). For the same compound, the fold change in assay [8] (setting [12]) was 1.03 (inactive); in assay [8] (setting [13]), 0.597. Further, the results for the cell count in assay [8] (setting [14]) and in assay [8] (setting [15]) were 1950 and 1900, respectively. Also, the z-score in assay [10] (setting [16]) was 0.523 (inactive); in assay [10] (setting [17]), -1.74.

For the compound `CC[C@]1(O)C[C@@H]2CN(CCc3c([nH]c4ccccc34)[C@@](C(=O)OC)(c3cc4c(cc3OC)N(C=O)[C@@H]3C45CCN4CC=C[C@](CC)([C@H]45)[C@@H](OC(C)=O)[C@]3(O)C(=O)OC)C2)C1` (some centres undefined), the result in assay [1] was inactive. Besides, the compound was called inactive in assay [2]. In addition, in assay [9], the SSMD was 2.03, the cell count came out at 6870 and the plate-normalised HSF1 focus index is 1.12 (inactive).

In the case of `Cc1ccc2c(c1)c1c(n2CCc2ccc(C)nc2)CCN(C)C1`, the compound was called inactive in assay [1], in [2] and in [4].

Take `CS(=O)(=O)N(Cc1ccco1)CC(O)Cn1c2ccccc2c2ccccc21` (centres undefined): the outcome in assay [1], in assay [6], in assay [3], in assay [4], in assay [5] and in [7] was inactive.

As to `COc1cc2ncnc(Nc3cc(Br)c(O)c(Br)c3)c2cc1OC`, the compound was classed as inactive in assay [1] and in [4]. In assay [2], the AC50 was 2.35 µM (active).

For the origin of these results see PubChem BioAssay.
